# Assay outcomes from PubChem BioAssay.
# An excerpt weighted towards active compounds, which were near 20% of everything screened.
# Shiga toxin inh: A qHTS for Small Molecule Inhibitors of Shiga Toxin; Vero cells, Shiga toxin protein synthesis inhibition reporter; inhibition, % at 38.7 µM; 290,000 tested, 9.2% active; in the data active = inhibition mostly above about 28%, no sharp cut-off; inactive = mostly below about 43%; note: 0% is about no effect
# Pf growth 96h: Primary qHTS for delayed death inhibitors of the malarial parasite plastid, 96 hour incubation; Potency, µM (top dose mostly 28.7 µM), for inactives: top-dose activity change, negative = inhibition, usual class: inhibitors; AID 504834, 2011; 320,000 tested, 6.9% active; P. falciparum luciferase reporter growth, 96 h; note: potency is the fitted concentration of half-maximal effect; % is set by controls: 0 for no effect and ±100 for the full control effect
#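 Delayed-death screen, second-generation endpoint: infected erythrocytes, 2% hematocrit, 0.05% parasitemia final; 96 hours at 37 C, 5% CO2; luciferase detection reagent; luminescence decrease equals reduced growth.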
# Pf growth 48h: Primary qHTS for delayed death inhibitors of the malarial parasite plastid, 48 hour incubation; P. falciparum luciferase growth in erythrocytes, 48 h; Potency, µM (doses to about 28.7 µM), without a hit: top-dose activity change, negative = inhibition, most hits filed as inhibitors; 310,000 tested, 5.9% active; AID 504832, 2011; note: potency is the fitted concentration of half-maximal effect; % is set by controls: 0 for no effect and ±100 for the full control effect
#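 Growth was read as firefly luciferase luminescence after a 48 h, 37 C, 5% CO2 exposure of compounds to reporter-bearing P. falciparum cultures (0.1% parasitemia, 2% hematocrit final) in Albumax-supplemented RPMI 1640.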
# CHX counter: Cycloheximide Counterscreen for Small Molecule Inhibitors of Shiga Toxin; cell reporter, cycloheximide protein synthesis inhibition counterscreen; max response, %; 300,000 tested, 12% active; AID 2314, 2010; in the data active = max response mostly above about 13%, no sharp cut-off; inactive = mostly below about 14%; note: read at 38.3 µM for the half of the compounds with a filed dose; 0% is about no effect
# HCMV inh: qHTS Assay for inhibitors of the human cytomegalovirus (HCMV); 410,000 tested, 4.5% active; HFF cells, HCMV-luciferase reporter, 72 h; stronger effect = lower value; AID 1259415, 2018; activity change, negative = inhibition, % at 57.5 µM; in the data active = activity change below about -60%; inconclusive = no clear call, values can overlap the other calls; inactive = above about -39%; note: % is set by controls: 0 for no effect and ±100 for the full control effect
#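 Cell-based, HFFs, 1000 cells/well, 16 h 37C; cpds in DMSO + HCMV-luc, MOI 1 PFU/cell; 72 h 37C; OneGlo luminescence after 5 min RT; norm. to buffer vs Salinomycin 10uM.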
# * = called active by the depositor; ? = inconclusive; / = not tested or not shown; [ ] = dose if it differs, or a comment. Unless noted, calls come from the whole dose curve; as a rule, active = well fitted inhibition curve with a large enough effect; inconclusive = small, poorly fitted or top-dose-only effect, or another doubt; inactive = no such curve, though single readings can be large or run the other way.
SMILES,Shiga toxin inh,Pf growth 96h,Pf growth 48h,CHX counter,HCMV inh
O=C(NCCc1nnc2ccc(N3CCCC3)nn12)c1ccccc1,/,/,/,/,39
CN(C)CCNC(=O)/C(=C/c1ccc(-c2cccc([N+](=O)[O-])c2)o1)NC(=O)c1ccccc1,1,?,13µM*,-2,-22
C=CCn1c(=O)c(C(=O)NC2CC2)c(O)c2cc(OC)c(OC)cc21,-2,12µM*,5%,-2,90
CCOc1ccc(NC(=O)CCSc2ccc3ccccc3n2)cc1,15,26%,-9%,15*,35
CN(C)C(=O)CCC(=O)N1CCCC(C(=O)c2ccc3c4c(cccc24)CC3)C1 (stereo unspecified),14,15µM*,-2%,10,25
COc1ccc(Br)c(Cn2c(C)c(C(=O)N(C)Cc3ccc(F)cc3)sc2=O)c1,/,/,/,/,-85*
CCOc1ccc(N(C)S(=O)(=O)c2ccc(C)c(C(=O)NCc3cccs3)c2)cc1,/,?,?,/,-1
Cc1ccc(S(=O)(=O)N2c3cc(C)ccc3OCC2C(C)(C)C)cc1 (stereo unspecified),3,?,13µM*,12,-18
Cc1cccc(N(CC(=O)NC(C)c2ccccc2)S(=O)(=O)c2ccccc2)c1C (stereo unspecified),/,/,/,/,-20
CCc1cccc(CC)c1NC(=O)CCS(=O)(=O)c1ccc2c(c1)CCN2C(C)=O,/,/,/,/,-17
CN1CCN(C2=Cc3ccccc3Sc3cc(F)ccc32)CC1,-4,-102%,?,-5,25
COc1ccccc1Nc1ncnc2ccc(C)cc12,20,10%,5%,17,-6
CCOc1ccc(Nc2cc(C)nc3ccc(C)cc23)cc1,/,/,/,/,-74*
CC(CCc1ccccc1)NC(=O)COC(=O)c1ccc([N+](=O)[O-])cc1 (stereo unspecified),-9,23%,4%,1,1
CC(=O)N1N=C(c2ccccc2)CC1c1ccc(F)cc1 (stereo unspecified),/,2%,-2%,-2,13
Cc1cccc2sc(N(CCN(C)C)C(=O)/C=C/c3cccs3)nc12,-9,?,?,-5,-77*
OCC1CCCN(C(=S)Nc2ccc(Oc3ccccc3)cc2)C1 (stereo unspecified),80*,26%,225%,43*,28
CC(C)(C)Cc1nnc(NC(=O)Cc2cccs2)s1,-2,46%,23%,-3,86
CCOC(=O)C1=C[C@@H](C(C)(C)C)N(S(=O)(=O)c2ccc(C)cc2)[C@H]1c1cccc(Cl)c1,/,/,/,/,-88*
COC(=O)c1ccc(CSC2=NCCS2)cc1,79*,47%,144%,61*,-39
O=C(c1ccco1)N1CCN(c2cc(N3CCOCC3)c(F)cc2[N+](=O)[O-])CC1,-2,?,-12%,-5,-103*
Cc1ccc(-c2nc(CS(=O)CC(=O)NCc3ccc4c(c3)OCO4)c(C)o2)cc1 (stereo unspecified),-7,28%,3%,4,/
C=CCOc1ccc(/C=C(\C#N)C(=O)Nc2ccccn2)cc1OC,-11,0%,23%,-7,-5
NC(=O)c1ccc(-c2nnn(CC(=O)N(C3CCCC3)C3CCS(=O)(=O)C3)n2)cc1 (stereo unspecified),/,-15%,-1%,/,0
CCOCCCNC(=O)C(c1ccccc1)N1Cc2ccccc2C1=O (stereo unspecified),/,/,/,/,2
SMILES,Shiga toxin inh,Pf growth 96h,Pf growth 48h,CHX counter,HCMV inh
CN1C(=O)NC(c2cccc(F)c2)C2=C1CC(C)(C)CC2=O (stereo unspecified),-5,-82%,1%[0.00184 µM],-5,28
Cc1ccc(Cn2c(C)c(CNCC(C)c3ccccc3)c(C(=O)O)c2C)cc1 (stereo unspecified),/,/,/,/,-18
Cc1cc(OCC(=O)Nc2sc3c(c2C#N)CC(C)(C)NC3(C)C)c(C(C)C)cc1Cl,-8,7.4µM*,13µM*,-3,-21
COC(=O)C1(NC(=O)CNC(=O)OCc2ccccc2)CCCC1,/,/,/,/,-9
COCCCn1c(=O)c2ccccc2n(Cc2ccccc2C)c1=O,-4,-2%,-8%,-2,-27
Cc1c(Cc2ccccc2)c(=O)oc2cc(OCC(=O)c3ccccc3)ccc12,-7,-28%,10%,-7,-22
CCSc1nc(COC(=O)NC)c(COC(=O)NC)n1C,/,/,/,/,-4
CCCCOC(=O)Nc1ccc2c(C)cc(=O)oc2c1,59*,128%,88%,52*,90
